Compound activity (PubChem)
In the library only some 2.6% were active in any assay of this set; here they are far more common.
LGR2 antag: inhibitors of bursicon-induced Drosophila LGR2 receptor cAMP signaling | HEK293 LGR2, CRE-luciferase, bursicon-stimulated, 4 h | AID 720647 | inhibition, % at 9.99 µM | hit rate 0.35% among 380,000;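 active means drop in luminescence signal, shown as inhibition above about 50% in the replicate tests, limit read from the data, passing the limit was not always enough; inconclusive means probably only some replicates passing the limit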;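 further: agonist challenge used bursicon conditioned medium at about half maximal strength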
LMP1 NFkB inh: reduces LMP1-driven NF-kappaB luciferase signal | LMP1-induced NF-kappaB luciferase reporter cells, luminescence | inhibition, % at 12.5 µM | hit rate 0.69% among 350,000 | AID 504558; in the data active means inhibition above about 41%; inconclusive means no clear call, values can overlap the other calls
TROY NFkB inh: blocks TROY-dependent signaling in reporter cells; Q293 LMP1-TROYcd NF-kB luciferase reporter, 4 h; AID 1347056; inhibition, % at 10 µM; hit rate 0.98% among 360,000;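 active means compounds whose plate-normalised and pattern-corrected inhibition of the luciferase reporter signal at the single screening dose is 50% or more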
EWS-Fli block: blocks EWS/Fli oncoprotein-driven transcription; A673 NR0B1-luciferase reporter, viability-normalised; inhibition, % at 12.6 µM; AID 651661; hit rate 0.67% among 350,000;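 active means mean inhibition of at least 50% after viability correction, with every replicate also passing that limit; inconclusive means mean reaches 50% but only one of two replicates passes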;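 further: firefly luciferase signal divided by Alamar Blue viability fluorescence both relative to DMSO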
TWEAK-Fn14 inh: inhibitors of TWEAK-Fn14 interaction signaling; TWEAK-stimulated Fn14 reporter cells, luciferase luminescence, 8 h; inhibition, % at 10 µM; hit rate 2% among 360,000; AID 1159606; in the data active means inhibition above about 50%
Each line names hits and unclear results; the compound was inactive in the other large screens; ! = not confirmed by another sample.

O=C(Nc1nc(-c2ccccc2)c(C(=O)c2ccccc2)s1)c1ccc(S(=O)(=O)N2CCCCC2)cc1	TWEAK-Fn14 inh 52
C[C@H]1CN([C@@H](C)CO)C(=O)Cc2cc(NS(C)(=O)=O)ccc2O[C@H]1CN(C)Cc1ccc(Cl)c(Cl)c1	none (no result: LMP1 NFkB inh, TROY NFkB inh, EWS-Fli block, TWEAK-Fn14 inh)
O=C(CN1CCN(S(=O)(=O)c2ccccc2C(F)(F)F)CC1)NCc1cccs1	none
c1ccc(C[n+]2cccc(-c3ccccc3)c2)cc1	TROY NFkB inh 89.6, TWEAK-Fn14 inh 91.0
COc1ccc(-c2nnn(Cc3ccccc3F)n2)cc1	none (no result: EWS-Fli block)
COc1ccc(NC(=O)Nc2nc3ccccc3s2)cc1	none
c1ccc(N2CCN(c3nc4cc5c(cc4s3)OCO5)CC2)cc1	none (no result: LGR2 antag, EWS-Fli block)
Cc1cc(N2CCN(S(=O)(=O)c3ccc(Cl)cc3)CC2)c2ccccc2n1	TROY NFkB inh 53 (no result: LGR2 antag, EWS-Fli block)
C[C@@H]1CN([C@H](C)CO)S(=O)(=O)c2ccc(-c3ccccc3F)cc2O[C@H]1CN(C)C	none (no result: LMP1 NFkB inh, TROY NFkB inh, TWEAK-Fn14 inh)
Cc1ccc([N+](=O)[O-])cc1Nc1nc(N2CCCC2)nc(N2CCCC2)n1	TWEAK-Fn14 inh 52
CCC(=NCCc1c(C)[nH]c2ccc(OC(F)(F)F)cc12)C1=C(O)CC(c2ccccc2)CC1=O (configuration not stated)	EWS-Fli block 51
CC(C)Cn1c(N)c(C(=O)COC(=O)CC23CC4CC(CC(C4)C2)C3)c(=O)n(C)c1=O	TROY NFkB inh 59.3, TWEAK-Fn14 inh 72.9 (no result: LGR2 antag, EWS-Fli block)
Cc1ccc(NC(=O)CCCCCNS(=O)(=O)c2ccc(C)cc2)cc1	none (no result: EWS-Fli block)
C[C@@H](NC(=O)C[C@H]1C=C[C@H](NC(=O)C2CC2)[C@H](CO)O1)c1ccccc1	none (no result: LMP1 NFkB inh, TROY NFkB inh, TWEAK-Fn14 inh)
CC(=O)N1CCc2cc(S(=O)(=O)NC(CC(C)C)C(=O)Nc3ccc4c(c3)OCCO4)ccc21 (configuration not stated)	TWEAK-Fn14 inh 57 (no result: LGR2 antag, EWS-Fli block)
CN(C)CC(C)(C)CNS(=O)(=O)c1ccc(Cl)c(Cl)c1	TROY NFkB inh 52!
CCOC(=O)N1CCN(S(=O)(=O)c2ccc(C)cc2)CC1	TWEAK-Fn14 inh 77
Nc1nc2ccccc2n1/N=C/c1cccnc1	none (no result: LGR2 antag, EWS-Fli block)
Cc1ccc(Cl)cc1S(=O)(=O)N1CCC(C(=O)NC2CCN(Cc3ccccc3)CC2)CC1	TWEAK-Fn14 inh 52
C[C@@H]1CN([C@@H](C)CO)C(=O)c2cc(NC(=O)Nc3ccc(C(F)(F)F)cc3)ccc2O[C@@H]1CN(C)S(=O)(=O)c1cn(C)cn1	none (no result: LMP1 NFkB inh, TROY NFkB inh, TWEAK-Fn14 inh)
c1ccc(-c2cccc(-c3ccccn3)n2)nc1	LMP1 NFkB inh 53
Cc1cc([N+](=O)[O-])nn1CC(=O)NC(C)c1ccccc1 (configuration not stated)	TWEAK-Fn14 inh 110.3
O=C1CN(Cc2ccc(F)cc2)C[C@@H]2[C@H](c3ccc(-c4ccccc4)cc3)[C@H](CO)N12	none (no result: LMP1 NFkB inh, TROY NFkB inh, TWEAK-Fn14 inh)
COc1ccc(NS(=O)(=O)c2cc(NC(=O)Cc3cccs3)ccc2C)cc1	TROY NFkB inh 82, TWEAK-Fn14 inh 94 (no result: LGR2 antag)
C[C@@H]1CN([C@H](C)CO)C(=O)c2cc(NC(=O)CCCN(C)C)ccc2O[C@@H](C)CCCCO[C@@H]1CN(C)C(=O)Nc1ccccc1	none (no result: LMP1 NFkB inh, TROY NFkB inh, TWEAK-Fn14 inh)
CC(C)(C)c1ccc(-c2cc(N)n[nH]2)cc1	EWS-Fli block 62.6 (no result: LGR2 antag)
COc1ccccc1C(=O)NNC(=O)c1cccc(F)c1	TWEAK-Fn14 inh 67 (no result: EWS-Fli block)
COc1ccc2c(c1)CC/C(=C\Nc1ccc3c(c1)OCO3)C2=O	none
CC(C)NC(=O)N(C)C[C@@H]1Oc2cc(Br)ccc2S(=O)(=O)N([C@H](C)CO)C[C@H]1C	none (no result: LMP1 NFkB inh, TROY NFkB inh, TWEAK-Fn14 inh)
CN(C)C(=O)c1cccc(-c2ccccc2[C@H]2[C@@H](C#N)N(C(=O)C3CCCCC3)[C@H]2CO)c1	none (no result: LMP1 NFkB inh, TROY NFkB inh, TWEAK-Fn14 inh)
CCC(=O)N1C[C@@H](O)COC[C@@H]2O[C@@H](CC(=O)NC)CC[C@H]21	none (no result: LMP1 NFkB inh, TROY NFkB inh, TWEAK-Fn14 inh)
CCc1nc(N)nc(N)c1-c1ccc(N(C)Cc2ccccc2)c([N+](=O)[O-])c1	EWS-Fli block 56, TWEAK-Fn14 inh 68
O=C(Cc1ccncc1)NCC[C@H]1CC[C@@H](NC(=O)C2CCOCC2)[C@@H](CO)O1	none (no result: LMP1 NFkB inh, TROY NFkB inh, TWEAK-Fn14 inh)
CC(C)(C)c1ccc(C(=O)Nc2sc3c(c2C(=O)O)CCC3)cc1	TROY NFkB inh 62, TWEAK-Fn14 inh 88
C[C@@H]1CN([C@@H](C)CO)C(=O)c2cccc(NC(=O)c3cnccn3)c2O[C@@H]1CN(C)Cc1ccc(C(=O)Nc2ccccc2N)cc1	EWS-Fli block inconclusive (no result: LMP1 NFkB inh, TROY NFkB inh, TWEAK-Fn14 inh)
Cc1ccc(-n2nc3ccc(NC(=S)NC(=O)/C=C/c4ccco4)cc3n2)cc1	none
CCCCC(=O)Nc1cc2nn(-c3ccc(OC)cc3)nc2cc1C	none
CCCC(=O)NC(NC(=S)Nc1c(C)n(C)n(-c2ccccc2)c1=O)C(Cl)(Cl)Cl (configuration not stated)	TWEAK-Fn14 inh 82 (no result: LGR2 antag, TROY NFkB inh, EWS-Fli block)
